Data from PubChem BioAssay (Tox21).
Several values for one entry are separate records, joined by “and”; a condition that tells them apart may be missing. Identical values can stand only once. Records with an inconclusive call do not appear. Where a call stands in place of a potency, no number is given. Some structures have more than one record in an assay (separate samples or runs), and their calls can disagree. Activity calls are given as the source filed them. Calls come from the whole dose curve; as a rule, active = well fitted activation curve with a large enough effect in the signal ratio in the repeat runs (not every such curve was filed as active); inconclusive = weak or mixed curves, or effect the other way; inactive = no such curve, though single readings can be large or run the other way; the % refers to the signal ratio.

Experiment: qHTS assay for small molecule agonists of the antioxidant response element (ARE) signaling pathway (AID 743202)
Conditions: HepG2 ARE-bla reporter, beta-lactamase FRET, 16 h; series mostly up to 73.3 µM; activation: at the top concentration
Source text: U.S. Tox21 Program National Center for Advancing Translational Sciences [NCATS] NIH Chemical Genomics Center [NCGC] U.S. Environmental Protection Agency [EPA] National Institutes of Environmental Health Sciences [NIEHS] National Toxicology Program [NTP] U.S. Food and Drug Administration [FDA] Tox21 Assay Overview: Oxidative stress has been implicated in the pathogenesis of a variety of diseases ranging from cancer to neurodegeneration. The antioxidant response element (ARE) signaling pathway plays an important role in the amelioration of oxidative stress. The CellSensor ARE-bla HepG2 cell line (Invitrogen) can be used for analyzing the Nrf2/antioxidant response signaling pathway. Nrf2 (NF-E2-related factor 2) and Nrf1 are transcription factors that bind to AREs and activate these genes. The CellSensor ARE-bla Hep G2 cell line contains a beta-lactamase reporter gene under control of the Antioxidant Response Element (ARE) stably integrated into HepG2 cells. The activation of the report gene under culture conditions can be detected by fluorescence intensity. This cell line has been used to screen the Tox21 10K compound library to identify agonists that induce oxidative stress.
Tox21 Assay Protocol Summary: The ARE-bla cells were dispensed at 2,000 cells/5 ul/well in 1536-well black wall/clear bottom plates using a Multidrop dispenser. After the assay plates were incubated at a 37 C/5% CO2 incubator for 5 hours, 23 nL of compounds dissolved in DMSO, positive controls or DMSO only was transferred to the assay plate by a pin tool. The plates were incubated at 37 C for 16 hours. After 1 uL of LiveBLAzer B/G FRET substrate was added using a Flying Reagent Dispenser, the plates were incubated at room temperature for 2 hours, and fluorescence intensity was measured by an Envision plate reader.
Potency is the fitted concentration of half-maximal effect.

Q: Which Potency does the source give for CCCCCCCCCCCCCC(=O)OC(C)C here?
A: inactive

Q: With CCCCCCCCCCCCCCCCCC(=O)OCC(O)CO (stereo not given) as the molecule, how does the Potency read?
A: inactive

Q: For Cc1ccc(O)c(-n2nc3ccccc3n2)c1, which Potency is on record?
A: 60.6 µM (active)

Q: For COc1ccc(C(=O)c2ccccc2)c(O)c1, which Potency is on record?
A: inactive

Q: Which Potency does the source give for CC(=O)OC/C=C(C)/C=C/C=C(C)/C=C/C1=C(C)CCCC1(C)C here?
A: 59.6 µM (active)

Q: Which Potency does the source give for CCCCOC(=O)CCCCCCCCC(=O)OCCCC here?
A: inactive

Q: Which Potency does the source give for NC(=O)N1c2ccccc2C=Cc2ccccc21 here?
A: inactive

Q: For CC(O)COc1ccccc1 (stereo not given), which Potency is on record?
A: inactive

Q: Which Potency does the source give for Cc1cccc(C)c1O here?
A: inactive

Q: With CCOCCO as the molecule, how does the Potency read?
A: inactive

Q: Which Potency does the source give for O=c1c(-c2ccc(O)cc2)coc2cc(O)cc(O)c12 here?
A: 6.74 µM (active) and 10.6 µM (active)

Q: For CCN(CC)CCOC(=O)c1ccc(N)cc1, which Potency is on record?
A: inactive

Q: With O=[N+]([O-])c1ccc(O)cc1 as the molecule, how does the Potency read?
A: inactive

Q: Which “activation” value does the source give for CCCCOCCOCCSC#N here?
A: -9.8% [at 94.8 µM] (inactive)

Q: Which Potency does the source give for CCCCOCCOCCOC(C)=O here?
A: inactive

Q: With Nc1ccc(N=Nc2ccccc2)c(N)n1 as the molecule, how does the Potency read?
A: inactive and 26.6 µM (active)

Q: Which Potency does the source give for CCCCCCCCOc1ccc(C(=O)c2ccccc2)c(O)c1 here?
A: inactive and 48.6 µM (active)

Q: Which “activation” value does the source give for C[C@]12C[C@H](O)[C@H]3[C@@H](CCC4=CC(=O)CC[C@@]43C)[C@@H]1CC[C@@H]2C(=O)CO here?
A: -0.844% (inactive)

Q: Which Potency does the source give for Cc1cccc2ccccc12 here?
A: inactive

Q: For COc1cc(O)c(C(=O)c2ccccc2)cc1S(=O)(=O)O, which Potency is on record?
A: inactive

Q: Which Potency does the source give for Cc1c(N(C)CS(=O)(=O)O)c(=O)n(-c2ccccc2)n1C here?
A: inactive

Q: Which Potency does the source give for C=CC(=O)NC(C)(C)CS(=O)(=O)O here?
A: inactive

Q: For CCn1cc(C(=O)O)c(=O)c2ccc(C)nc21, which Potency is on record?
A: inactive

Q: Which “activation” value does the source give for CN(C)Cc1cc(CN(C)C)c(O)c(CN(C)C)c1 here?
A: 2.06% (inactive)

Q: Which Potency does the source give for CC(=O)Oc1ccccc1C(=O)O here?
A: inactive

Q: For COCCOCCOC, which Potency is on record?
A: inactive

Q: Which Potency does the source give for CC(C)CC(C)CC(O)CC(C)C (stereo not given) here?
A: inactive

Q: With O=C(OCc1ccccc1)c1ccccc1 as the molecule, how does the Potency read?
A: inactive

Q: With CN/C(=C\[N+](=O)[O-])NCCSCc1ccc(CN(C)C)o1 as the molecule, how does the Potency read?
A: inactive

Q: Which Potency does the source give for O=C(O)Cc1cccc2ccccc12 here?
A: inactive

Q: With Cc1c(N(C)C)c(=O)n(-c2ccccc2)n1C as the molecule, how does the Potency read?
A: inactive

Q: With C=C(C)OC(C)=O as the molecule, how does the Potency read?
A: inactive

Q: For CC1(C)O[C@@H]2[C@@H](CO[C@@]3(COS(N)(=O)=O)OC(C)(C)O[C@@H]23)O1, which Potency is on record?
A: inactive

Q: For CC(C)(C)NCC(O)c1ccc(O)c(CO)c1 (stereo not given), which Potency is on record?
A: inactive

Q: Which “activation” value does the source give for Nc1cccc(N)c1 here?
A: 4.81% (inactive)

Q: Which Potency does the source give for CC(=O)CCC(C)C here?
A: 61.1 µM (active)

Q: With COC(=O)c1ccc(O)cc1 as the molecule, how does the “activation” value read?
A: 2.04% (inactive)

Q: For NC(N)=NC(N)=NCCc1ccccc1, which Potency is on record?
A: 6.08 µM (active) and 6.68 µM (active)

Q: For CCCCCCCC(=O)OCC(O)CO (stereo not given), which “activation” value is on record?
A: -0.0193% (inactive)

Q: For CCOC(=O)C(C)(C)Oc1ccc(Cl)cc1, which Potency is on record?
A: inactive
